# Results published in ChEMBL document CHEMBL2218924, “A broad activity screen in support of a chemogenomic map for kinase signalling research and drug discovery” (Biochem J, 2013).
# Experiments:
# [1] = target: T1, Ephrin type-A receptor 3 (Homo sapiens) (UniProt P29320); settings: at 10 µM
# T1 sequence (whole entry): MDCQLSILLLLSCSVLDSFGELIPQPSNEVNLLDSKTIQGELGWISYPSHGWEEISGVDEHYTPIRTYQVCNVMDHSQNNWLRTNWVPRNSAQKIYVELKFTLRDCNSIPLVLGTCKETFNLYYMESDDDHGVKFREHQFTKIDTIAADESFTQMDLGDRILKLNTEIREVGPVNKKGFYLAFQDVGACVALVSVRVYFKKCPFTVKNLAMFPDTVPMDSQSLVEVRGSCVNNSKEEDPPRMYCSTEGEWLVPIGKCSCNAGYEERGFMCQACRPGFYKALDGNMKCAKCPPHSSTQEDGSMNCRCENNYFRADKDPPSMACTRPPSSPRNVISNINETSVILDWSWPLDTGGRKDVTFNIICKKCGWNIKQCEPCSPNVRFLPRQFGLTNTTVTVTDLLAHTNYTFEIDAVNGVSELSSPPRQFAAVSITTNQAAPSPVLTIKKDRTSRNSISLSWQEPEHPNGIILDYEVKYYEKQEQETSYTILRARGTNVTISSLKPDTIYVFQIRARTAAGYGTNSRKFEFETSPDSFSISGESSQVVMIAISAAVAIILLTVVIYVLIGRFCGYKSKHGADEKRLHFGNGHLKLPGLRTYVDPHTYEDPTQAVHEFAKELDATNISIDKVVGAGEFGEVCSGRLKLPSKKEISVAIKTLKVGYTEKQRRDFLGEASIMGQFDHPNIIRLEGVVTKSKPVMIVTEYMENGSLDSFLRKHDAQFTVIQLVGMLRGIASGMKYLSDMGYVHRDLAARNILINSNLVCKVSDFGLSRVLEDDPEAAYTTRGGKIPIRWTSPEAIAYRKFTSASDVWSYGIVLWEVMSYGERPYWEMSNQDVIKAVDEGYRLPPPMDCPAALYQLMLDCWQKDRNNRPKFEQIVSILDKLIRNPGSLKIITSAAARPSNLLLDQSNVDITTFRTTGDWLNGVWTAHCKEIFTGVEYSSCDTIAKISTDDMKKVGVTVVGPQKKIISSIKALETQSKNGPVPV
# [2] = target: Ephrin type-A receptor 4 (Homo sapiens) (UniProt P54764); settings: at 1 µM
# [3] = target: Ephrin type-A receptor 4 (Homo sapiens) (UniProt P54764); settings: at 10 µM
# [4] = target: Ephrin type-A receptor 5 (Homo sapiens) (UniProt P54756); settings: at 1 µM
# [5] = target: Ephrin type-A receptor 5 (Homo sapiens) (UniProt P54756); settings: at 10 µM
# [6] = target: Ephrin type-A receptor 7 (Homo sapiens) (UniProt Q15375); settings: at 1 µM
# [7] = target: Ephrin type-A receptor 7 (Homo sapiens) (UniProt Q15375); settings: at 10 µM
# [8] = target: T2, Ephrin type-A receptor 8 (Homo sapiens) (UniProt P29322); settings: at 1 µM
# T2 sequence (whole entry): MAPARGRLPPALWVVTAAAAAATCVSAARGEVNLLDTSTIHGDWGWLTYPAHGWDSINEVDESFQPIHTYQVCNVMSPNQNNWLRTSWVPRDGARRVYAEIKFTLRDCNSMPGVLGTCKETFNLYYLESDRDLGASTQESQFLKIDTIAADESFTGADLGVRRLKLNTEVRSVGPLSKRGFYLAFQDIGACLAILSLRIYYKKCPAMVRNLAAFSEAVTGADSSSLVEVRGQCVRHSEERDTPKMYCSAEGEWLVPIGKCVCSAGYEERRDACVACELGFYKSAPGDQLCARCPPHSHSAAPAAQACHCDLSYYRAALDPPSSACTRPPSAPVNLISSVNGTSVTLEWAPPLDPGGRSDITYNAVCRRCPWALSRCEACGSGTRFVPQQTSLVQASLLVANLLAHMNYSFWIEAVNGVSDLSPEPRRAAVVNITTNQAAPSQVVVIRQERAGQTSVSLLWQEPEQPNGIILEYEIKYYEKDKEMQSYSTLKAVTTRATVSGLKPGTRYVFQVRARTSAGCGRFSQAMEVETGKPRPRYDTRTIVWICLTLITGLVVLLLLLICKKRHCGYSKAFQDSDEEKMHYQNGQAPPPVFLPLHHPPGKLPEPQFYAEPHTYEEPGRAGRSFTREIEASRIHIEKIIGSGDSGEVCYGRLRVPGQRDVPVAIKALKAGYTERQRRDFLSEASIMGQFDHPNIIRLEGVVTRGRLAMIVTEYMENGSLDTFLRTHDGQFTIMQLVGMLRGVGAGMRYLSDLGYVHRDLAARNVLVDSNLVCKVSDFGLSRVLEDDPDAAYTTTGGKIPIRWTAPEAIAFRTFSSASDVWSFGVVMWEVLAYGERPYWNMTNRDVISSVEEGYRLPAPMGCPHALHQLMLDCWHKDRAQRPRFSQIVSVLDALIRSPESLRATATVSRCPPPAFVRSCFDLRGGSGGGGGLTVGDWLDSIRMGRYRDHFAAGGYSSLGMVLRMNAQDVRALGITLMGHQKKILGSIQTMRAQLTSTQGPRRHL
# [9] = target: T2, Ephrin type-A receptor 8 (Homo sapiens); settings: at 10 µM
# [10] = target: T3, Ephrin type-B receptor 1 (Homo sapiens) (UniProt P54762); settings: at 1 µM
# T3 sequence (whole entry): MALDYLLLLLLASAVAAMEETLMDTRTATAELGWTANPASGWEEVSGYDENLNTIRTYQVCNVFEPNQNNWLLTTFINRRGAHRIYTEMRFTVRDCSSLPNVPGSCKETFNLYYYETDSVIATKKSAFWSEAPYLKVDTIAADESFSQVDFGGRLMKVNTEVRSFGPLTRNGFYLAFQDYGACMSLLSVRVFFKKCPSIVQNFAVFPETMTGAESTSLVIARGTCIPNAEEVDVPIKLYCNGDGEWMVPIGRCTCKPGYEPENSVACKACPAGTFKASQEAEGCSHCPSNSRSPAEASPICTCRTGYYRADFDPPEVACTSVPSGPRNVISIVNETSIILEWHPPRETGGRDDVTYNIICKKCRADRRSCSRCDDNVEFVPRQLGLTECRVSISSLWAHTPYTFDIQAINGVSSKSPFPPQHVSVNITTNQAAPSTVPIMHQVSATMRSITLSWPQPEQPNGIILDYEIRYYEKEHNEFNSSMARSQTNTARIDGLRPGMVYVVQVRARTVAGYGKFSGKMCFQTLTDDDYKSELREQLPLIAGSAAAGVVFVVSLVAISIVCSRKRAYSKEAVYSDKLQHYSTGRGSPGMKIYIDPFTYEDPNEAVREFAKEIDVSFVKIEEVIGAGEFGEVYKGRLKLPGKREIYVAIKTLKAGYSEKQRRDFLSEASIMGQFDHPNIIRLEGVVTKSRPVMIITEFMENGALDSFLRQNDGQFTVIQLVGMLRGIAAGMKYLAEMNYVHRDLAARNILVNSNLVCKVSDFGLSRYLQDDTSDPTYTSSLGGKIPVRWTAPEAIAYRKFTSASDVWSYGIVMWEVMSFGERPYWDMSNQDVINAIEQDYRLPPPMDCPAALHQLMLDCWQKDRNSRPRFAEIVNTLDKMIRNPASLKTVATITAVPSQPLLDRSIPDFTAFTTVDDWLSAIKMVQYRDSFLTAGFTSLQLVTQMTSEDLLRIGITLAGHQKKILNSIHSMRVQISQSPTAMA
# Sequence of Ephrin type-A receptor 5 (Homo sapiens) (P54756 whole entry): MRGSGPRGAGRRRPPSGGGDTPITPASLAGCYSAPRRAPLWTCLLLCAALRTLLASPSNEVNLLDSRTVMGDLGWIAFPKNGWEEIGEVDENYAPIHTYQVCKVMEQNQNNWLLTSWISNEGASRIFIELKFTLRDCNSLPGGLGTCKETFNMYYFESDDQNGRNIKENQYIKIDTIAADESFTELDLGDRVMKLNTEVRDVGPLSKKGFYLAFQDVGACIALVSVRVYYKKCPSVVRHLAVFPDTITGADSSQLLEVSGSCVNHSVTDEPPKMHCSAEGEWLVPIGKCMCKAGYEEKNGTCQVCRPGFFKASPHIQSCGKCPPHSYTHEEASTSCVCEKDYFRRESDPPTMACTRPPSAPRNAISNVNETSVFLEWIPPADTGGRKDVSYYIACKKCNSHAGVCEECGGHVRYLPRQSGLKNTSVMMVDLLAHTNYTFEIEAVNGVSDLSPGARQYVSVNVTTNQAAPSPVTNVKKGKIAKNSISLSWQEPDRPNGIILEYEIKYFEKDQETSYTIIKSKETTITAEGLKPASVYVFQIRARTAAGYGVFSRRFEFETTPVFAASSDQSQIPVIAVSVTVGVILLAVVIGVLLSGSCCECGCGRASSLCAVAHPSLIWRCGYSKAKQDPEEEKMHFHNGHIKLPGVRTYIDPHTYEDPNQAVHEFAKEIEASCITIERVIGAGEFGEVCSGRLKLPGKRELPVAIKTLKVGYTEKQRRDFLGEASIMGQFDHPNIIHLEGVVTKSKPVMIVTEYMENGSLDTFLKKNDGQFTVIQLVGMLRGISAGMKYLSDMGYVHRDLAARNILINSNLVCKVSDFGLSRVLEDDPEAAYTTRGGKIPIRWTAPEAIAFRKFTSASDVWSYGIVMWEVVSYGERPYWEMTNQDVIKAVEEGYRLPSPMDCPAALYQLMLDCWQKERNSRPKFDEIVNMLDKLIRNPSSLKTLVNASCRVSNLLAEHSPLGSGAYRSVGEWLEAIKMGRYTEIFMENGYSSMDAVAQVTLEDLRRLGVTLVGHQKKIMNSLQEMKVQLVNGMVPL
# Sequence of Ephrin type-A receptor 7 (Homo sapiens) (Q15375 28-998 limits assumed): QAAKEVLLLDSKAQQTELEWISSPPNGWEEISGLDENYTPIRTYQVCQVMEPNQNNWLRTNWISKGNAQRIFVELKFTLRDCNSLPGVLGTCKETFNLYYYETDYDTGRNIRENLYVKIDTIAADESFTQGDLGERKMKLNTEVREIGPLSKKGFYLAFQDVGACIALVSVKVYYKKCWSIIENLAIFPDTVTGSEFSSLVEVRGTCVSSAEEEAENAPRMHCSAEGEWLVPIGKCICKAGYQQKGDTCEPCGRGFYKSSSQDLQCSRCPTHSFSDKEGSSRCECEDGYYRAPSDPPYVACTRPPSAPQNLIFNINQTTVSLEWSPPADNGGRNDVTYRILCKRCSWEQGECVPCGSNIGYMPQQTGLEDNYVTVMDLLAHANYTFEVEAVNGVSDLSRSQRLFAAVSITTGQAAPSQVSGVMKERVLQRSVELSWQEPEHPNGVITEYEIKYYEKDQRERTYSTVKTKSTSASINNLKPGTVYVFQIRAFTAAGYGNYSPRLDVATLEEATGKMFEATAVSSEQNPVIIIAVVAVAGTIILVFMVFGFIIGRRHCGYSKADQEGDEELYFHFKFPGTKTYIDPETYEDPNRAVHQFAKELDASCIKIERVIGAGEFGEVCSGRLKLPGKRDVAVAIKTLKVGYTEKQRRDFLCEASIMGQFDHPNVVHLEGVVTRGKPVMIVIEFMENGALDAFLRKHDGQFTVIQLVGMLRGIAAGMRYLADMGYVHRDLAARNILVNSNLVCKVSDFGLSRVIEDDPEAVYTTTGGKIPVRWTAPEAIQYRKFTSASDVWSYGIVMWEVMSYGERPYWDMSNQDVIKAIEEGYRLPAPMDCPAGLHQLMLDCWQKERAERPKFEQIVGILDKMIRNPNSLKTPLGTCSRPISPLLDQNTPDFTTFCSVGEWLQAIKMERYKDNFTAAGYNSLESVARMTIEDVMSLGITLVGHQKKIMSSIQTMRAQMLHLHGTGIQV
# Sequence of Ephrin type-A receptor 4 (Homo sapiens) (P54764 whole entry): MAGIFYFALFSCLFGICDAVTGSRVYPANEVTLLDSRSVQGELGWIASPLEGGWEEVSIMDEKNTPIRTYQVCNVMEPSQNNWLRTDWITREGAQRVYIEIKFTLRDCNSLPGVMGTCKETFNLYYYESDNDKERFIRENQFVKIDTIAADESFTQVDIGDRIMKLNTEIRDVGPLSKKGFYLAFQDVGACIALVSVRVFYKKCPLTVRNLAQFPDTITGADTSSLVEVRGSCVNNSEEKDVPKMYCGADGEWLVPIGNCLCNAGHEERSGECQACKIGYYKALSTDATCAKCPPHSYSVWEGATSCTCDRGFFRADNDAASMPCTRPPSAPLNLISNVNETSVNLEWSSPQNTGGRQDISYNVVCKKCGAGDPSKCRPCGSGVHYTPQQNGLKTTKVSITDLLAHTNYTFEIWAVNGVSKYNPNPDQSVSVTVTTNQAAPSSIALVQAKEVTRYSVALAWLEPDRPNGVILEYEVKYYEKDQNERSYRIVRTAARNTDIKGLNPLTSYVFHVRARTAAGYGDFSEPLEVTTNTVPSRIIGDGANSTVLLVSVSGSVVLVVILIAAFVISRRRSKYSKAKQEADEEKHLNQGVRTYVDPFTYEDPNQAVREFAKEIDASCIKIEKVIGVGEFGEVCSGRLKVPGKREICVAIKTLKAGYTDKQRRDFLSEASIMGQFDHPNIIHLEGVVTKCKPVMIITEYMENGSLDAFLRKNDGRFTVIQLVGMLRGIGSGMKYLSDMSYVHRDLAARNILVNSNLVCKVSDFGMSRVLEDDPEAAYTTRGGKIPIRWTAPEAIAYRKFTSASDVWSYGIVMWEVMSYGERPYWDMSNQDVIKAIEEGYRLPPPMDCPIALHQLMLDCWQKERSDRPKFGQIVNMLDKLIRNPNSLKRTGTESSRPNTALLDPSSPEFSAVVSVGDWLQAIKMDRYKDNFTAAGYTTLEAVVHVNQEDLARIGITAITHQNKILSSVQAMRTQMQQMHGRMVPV
smiles,measurement,setting,value
CO[C@H]1[C@@H](OC)C[C@H](C)[C@@H](OC)C2=CC(=O)C=C(NC(=O)/C(C)=C/C=C/[C@H](OC)[C@@H](OC(N)=O)/C(C)=C/[C@@H]1C)C2=O,residual activity,[1],85%
same,residual activity,[2],110%
same,residual activity,[3],112%
same,residual activity,[4],107%
same,residual activity,[5],95%
same,residual activity,[6],95%
same,residual activity,[7],96%
same,residual activity,[8],96%
same,residual activity,[9],105%
same,residual activity,[10],109%
